Measured values from PubChem BioAssay.
Inconclusive results are not listed. The source made the active and inactive calls.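 Rule for the calls, unless noted: active = viability at or below 10% of carrier control in both of two separate runs; inconclusive = viability at or below 10% in only one of the two runs; inactive = the rest.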

Key:
[1] = reducers of endogenous Her2 protein level, primary screen, SKBR3 breast tumor cells, AlphaScreen, ATP viability (AID 461;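 active = Her2 level under about 52% in both replicate screens, with viability over 70% of control, limit read from the data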;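 for Her2 level: lower value means less Her2 protein in the cells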;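 for viability: percent of carrier control wells set as 100% viability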); conditions: 18-24 h, measured here: SKBR3 viability, ATP luminescence, at 10 µM
[2] = target: Receptor tyrosine-protein kinase erbB-2 (Homo sapiens) (UniProt P04626); assay: as above; conditions: 18-24 h, at 10 µM, stronger effect = lower value
[3] = SK-BR-3 cell growth inhibitors, pilot screen, 24 h, human (AID 572); conditions: SK-BR-3 viability, CellTiter-Glo luminescence, at 10 µM, stronger effect = lower value;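 note: compound exposure lasted between 18 and 24 h rather than exactly 24 h; 100% = carrier-treated control wells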
[4] = HUVEC growth inhibition – cell-based, human, primary screen (AID 575;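 active = viability at or below 30% in both replicate assays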;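 note: 100% = median of untreated cell wells with 0.1% DMSO on each plate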); conditions: HUVEC proliferation, CellTiter-Glo luminescence, 72 h; at 10 µM; stronger effect = lower value
[5] = growth inhibitors of H69AR lung tumor, primary screen, human, duplicate replicates (AID 580;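 active = viability at or under a set limit in both replicates, limit being median viability minus 3 SD, cut at about 48% in these data, passing the limit was not always enough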;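 note: 100% = mean luminescence of untreated wells and 0% = no signal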); conditions: H69AR lung tumor cells viability, ATP luminescence, 72 h; at 10 µM; stronger effect = lower value
[6] = reversal of MRP1-mediated doxorubicin resistance, pilot screen, H69AR cells, doxorubicin co-treatment (AID 601;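 active = viability loss from added drug above about 55%, and viability with drug at most 40%, in both replicates, limit read from the data, passing the limit was not always enough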); conditions: CellTiter-Glo, 72 h, at 10 µM; for differential viability (reversal): stronger effect = higher value
[7] = 384-well plate pilot, post-Golgi transport modulator project, inhibition of yeast transport mutant growth (AID 636; in the data active = inhibition above about 31%); conditions: absorbance 615 nm, about 18 h, stronger effect = higher value
[8] = growth suppression of yeast trafficking mutant, preliminary HTS, modulators of trafficking downstream of Golgi apparatus project, 1536-format plate, OD 615 nm (AID 637; in the data active = inhibition above about 30%); conditions: yeast transport mutant growth, absorbance 615 nm, 18 h; stronger effect = higher value
[9] = OD615 S. cerevisiae growth inhibition, permissive medium, pilot counter-assay, permissive growth control for S. cerevisiae lifespan shortening project (AID 705;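 active = growth inhibition above 25% in both replicates, a cutoff set 3 SD above the mean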); conditions: OD615, 24 h, at 10 µM, stronger effect = higher value
[10] = Restrictive medium S. cerevisiae growth inhibition, OD615, pilot screen of yeast lifespan reduction project, restrictive growth control (AID 706;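 active = growth inhibition above a set limit, 3 SD over mean compound inhibition, in both replicates, cut at about 43% in these data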;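 note: modified DeaD lifespan yeast strain shifted to restrictive glucose medium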); conditions: OD615, 48 h, at 10 µM, stronger effect = higher value
[11] = viability gain of MRP-1-high H69AR cells under doxorubicin, pilot screen, MRP-1 activator project, CellTiter-Glo, duplicate (AID 807;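 active = viability increase at or above a cutoff of the median across tested compounds plus 3 SD, cut at about 8.5% in these data, passing the limit was not always enough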;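 note: compound pretreatment 18-22 h then 72 h combined with doxorubicin; 0% = doxorubicin alone and 100% = vehicle without doxorubicin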); conditions: H69AR viability with doxorubicin, CellTiter-Glo luminescence; at 10 µM; stronger effect = higher value
[12] = growth suppression of beta-catenin knockout HCT116, pilot screen, human colon tumor cells (AID 823;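 active = cell viability at or below a set limit in both duplicate runs, the limit being the all-compound median minus 4 SD, cut at about 23% in these data, passing the limit was not always enough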;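 note: 0% = wells killed by 20 µM Hyamine and 100% = untreated DMSO cell wells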); conditions: CellTiter-Glo, 60 h, at 10 µM, stronger effect = lower value
[13] = growth suppression of PTEN-deleted HCT116, pilot screen, cell-based, HCT116 clonal line, CellTiter-Glo (AID 824;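 active = viability at or below 27.92% in each of two runs, the all-compound median minus 4 SD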;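 note: 0% = 20 µM Hyamine control and 100% = vehicle cell control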); conditions: 60 h, at 10 µM, stronger effect = lower value
[14] = inhibitors of the yeast RAM network, pilot screen, dse1pr::URA3 reporter, 5-FOA selection (AID 869;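 active = inhibition over a set limit, the all-compound mean plus 3 SD, in both replicate runs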;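 note: 0% = DMSO wells with no growth and 100% = 10 µM 1-NA-PP1 with full growth; RAM network block rescues cells from 5-FOA so hits raise OD615 growth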); conditions: S. cerevisiae dse1pr::URA3 5-FOA growth, OD615, 2 d; at 10 µM; stronger effect = higher value; strain carries analog-sensitive mutant Cbk1 kinase
[15] = RAM signaling pathway blockade in yeast – S. cerevisiae, Pdr1DBD-CYC8 efflux-inhibited sensitized strain, primary screen (AID 1298;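 active = RAM network inhibition above 8.4% in each of two replicates, 3 SD over the compound average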;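 note: 0% = DMSO untreated cells without growth and 100% = 10 µM 1-NA-PP1 full growth; higher means more yeast growth rescued from 5-FOA killing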); conditions: S. cerevisiae cbk1-as DSE1-URA3 strain, 5-FOA growth OD615, 2 d; at 50 µM; stronger effect = higher value
[16] = H69AR cells + 2 uM doxorubicin, measured here: viability with 2 uM doxorubicin, stronger effect = lower value
[17] = H69AR cells, compound alone cytotoxicity

Receptor tyrosine-protein kinase erbB-2 (Homo sapiens), sequence (P04626 whole entry, looked up): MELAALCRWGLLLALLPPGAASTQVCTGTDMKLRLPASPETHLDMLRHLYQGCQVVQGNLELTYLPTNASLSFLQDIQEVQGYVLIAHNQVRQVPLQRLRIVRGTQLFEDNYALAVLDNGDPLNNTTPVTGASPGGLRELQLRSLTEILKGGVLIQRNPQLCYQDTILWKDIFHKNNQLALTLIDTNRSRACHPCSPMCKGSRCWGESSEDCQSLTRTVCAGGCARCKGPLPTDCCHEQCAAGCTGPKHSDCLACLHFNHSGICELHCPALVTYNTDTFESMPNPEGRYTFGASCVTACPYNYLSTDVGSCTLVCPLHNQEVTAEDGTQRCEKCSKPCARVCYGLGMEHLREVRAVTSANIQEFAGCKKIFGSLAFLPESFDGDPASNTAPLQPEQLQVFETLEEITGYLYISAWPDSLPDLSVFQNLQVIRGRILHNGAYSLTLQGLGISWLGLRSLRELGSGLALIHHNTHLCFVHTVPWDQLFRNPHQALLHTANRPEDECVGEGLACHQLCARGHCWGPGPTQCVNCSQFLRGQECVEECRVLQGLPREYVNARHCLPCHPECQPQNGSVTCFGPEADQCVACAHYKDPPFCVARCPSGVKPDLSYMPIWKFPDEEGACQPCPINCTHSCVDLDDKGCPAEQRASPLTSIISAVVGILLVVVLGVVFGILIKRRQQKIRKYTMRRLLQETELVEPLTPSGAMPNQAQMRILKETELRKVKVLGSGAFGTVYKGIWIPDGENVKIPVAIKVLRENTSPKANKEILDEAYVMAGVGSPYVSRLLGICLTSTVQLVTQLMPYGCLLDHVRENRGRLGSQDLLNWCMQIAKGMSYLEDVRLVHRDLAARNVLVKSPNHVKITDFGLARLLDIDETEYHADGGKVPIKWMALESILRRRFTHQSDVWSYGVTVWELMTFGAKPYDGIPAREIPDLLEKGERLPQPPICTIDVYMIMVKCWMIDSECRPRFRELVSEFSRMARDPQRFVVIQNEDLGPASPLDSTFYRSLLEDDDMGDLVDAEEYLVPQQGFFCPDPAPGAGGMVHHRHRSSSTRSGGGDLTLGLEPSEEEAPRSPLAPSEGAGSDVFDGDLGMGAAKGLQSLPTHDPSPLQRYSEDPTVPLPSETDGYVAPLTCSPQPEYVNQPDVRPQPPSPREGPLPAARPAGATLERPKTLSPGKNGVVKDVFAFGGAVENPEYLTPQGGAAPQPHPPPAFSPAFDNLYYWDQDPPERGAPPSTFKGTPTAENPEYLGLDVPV

Clc1cccc(N2CCN(Cc3nc(-c4ccccc4)no3)CC2)c1
90.5%: viability [1]
95.4%: viability [6, 16]
inactive: Her2 level [2] 96% | viability [3] 90.5% | viability [4] 109% | viability [5] 91.3% | differential viability (reversal) ([6]; H69AR cells + 2 uM doxorubicin) -4.04% | inhibition [7] 0.53% | inhibition [8] -6.5% | growth inhibition [9] 3.02% | growth inhibition [10] 0.865% | viability increase [11] -2.61% | viability [12] 91.5% | viability [13] 90% | inhibition [14] -1.2% | RAM network inhibition [15] 4.99%
91.3%: viability [6, 17]

CCSc1nnc(N2C(=O)CC(c3ccsc3)C3=C2CC(C)(C)CC3=O)s1 (stereo not given)
inactive: Her2 level [2] 108% | viability [3] 89% | viability [4] 81.3% | viability [5] 89% | differential viability (reversal) ([6]; H69AR cells + 2 uM doxorubicin) -15% | inhibition [7] -6.67% | inhibition [8] 9.5% | growth inhibition [9] 2.55% | growth inhibition [10] 0.01% | viability increase [11] -1.55% | viability [12] 103% | viability [13] 94.9% | inhibition [14] 0.195% | RAM network inhibition [15] 3.19%
89%: viability [1] | viability [6, 17]
104%: viability [6, 16]

O=C(CSc1ccc2nnc(-c3ccccc3)n2n1)N1CCN(c2ccccc2)CC1
93.5%: viability [1]
inactive: Her2 level [2] 114% | viability [3] 93.5% | viability [4] 77.9% | viability [5] 83.8% | differential viability (reversal) ([6]; H69AR cells + 2 uM doxorubicin) -9.57% | inhibition [7] -0.13% | inhibition [8] 7.67% | growth inhibition [9] -0.235% | growth inhibition [10] 8.33% | viability increase [11] -3.49% | viability [12] 101% | viability [13] 93.8% | inhibition [14] 0.38% | RAM network inhibition [15] 0.93%
83.8%: viability [6, 17]
93.4%: viability [6, 16]

COc1ccc(NC(=O)NCCN2C(=O)C3C4C=CC(C4)C3C2=O)cc1 (stereo not given)
97.5%: viability [6, 16]
96%: viability [1]
101%: viability [6, 17]
inactive: Her2 level [2] 91% | viability [3] 96% | viability [4] 100% | viability [5] 101% | differential viability (reversal) ([6]; H69AR cells + 2 uM doxorubicin) 3.28% | inhibition [7] -1.33% | inhibition [8] 0.33% | growth inhibition [9] -5.58% | growth inhibition [10] 10.4% | viability increase [11] -0.53% | viability [12] 99.1% | viability [13] 94.5% | inhibition [14] 1.5% | RAM network inhibition [15] -1.15%

Cc1nnc(NC(=O)c2ccco2)s1
98.5%: viability [1]
inactive: Her2 level [2] 92.5% | viability [3] 98.5% | viability [4] 98.6% | viability [5] 104% | differential viability (reversal) ([6]; H69AR cells + 2 uM doxorubicin) 7.39% | inhibition [7] -4.13% | inhibition [8] 7.21% | growth inhibition [9] -10.1% | growth inhibition [10] -8.55% | viability increase [11] 4.22% | viability [12] 94.9% | viability [13] 97.2% | inhibition [14] 0.67% | RAM network inhibition [15] 0.21%
104%: viability [6, 17]
96.3%: viability [6, 16]

CCOC(=O)CN1CC23C=CC(O2)C(C(=O)Nc2ccc(C(C)=O)cc2)C3C1=O (stereo not given)
96.4%: viability [6, 17]
94%: viability [6, 16]
inactive: Her2 level [2] 101% | viability [3] 87% | viability [4] 101% | viability [5] 96.4% | differential viability (reversal) ([6]; H69AR cells + 2 uM doxorubicin) 2.38% | inhibition [7] -1.07% | inhibition [8] 2.67% | growth inhibition [9] -5.7% | growth inhibition [10] 2.56% | viability increase [11] -1.78% | viability [12] 102% | viability [13] 94.2% | inhibition [14] 1.26% | RAM network inhibition [15] 1.41%
87%: viability [1]

CC(NC(=O)C1CC1)C(c1cccs1)N1CCN(c2ccccc2)CC1 (stereo not given)
93.8%: viability [6, 16]
95.5%: viability [1]
inactive: Her2 level [2] 96% | viability [3] 95.5% | viability [4] 105% | viability [5] 89.5% | differential viability (reversal) ([6]; H69AR cells + 2 uM doxorubicin) -4.32% | inhibition [7] -4.13% | inhibition [8] -5.57% | growth inhibition [9] -6.42% | growth inhibition [10] 6.87% | viability increase [11] 0.65% | viability [12] 92% | viability [13] 93.2% | inhibition [14] 2.08% | RAM network inhibition [15] -0.26%
89.5%: viability [6, 17]

O=C(NCc1ccco1)C1CCN(c2ccc(N3CCOCC3)nn2)CC1
83.6%: viability [6, 17]
86.5%: viability [1]
80.6%: viability [6, 16]
inactive: Her2 level [2] 120% | viability [3] 86.5% | viability [4] 91.4% | viability [5] 83.6% | differential viability (reversal) ([6]; H69AR cells + 2 uM doxorubicin) 2.94% | inhibition [7] -0.53% | inhibition [8] -0.83% | growth inhibition [9] 0.41% | growth inhibition [10] 5.46% | viability increase [11] -3.71% | viability [12] 95.2% | viability [13] 97.3% | inhibition [14] 0.935% | RAM network inhibition [15] 4.7%

N#Cc1cnc2sc3ccccc3n2c1=N
99%: viability [1]
inactive: Her2 level [2] 114% | viability [3] 99% | viability [4] 69% | viability [5] 87.7% | differential viability (reversal) ([6]; H69AR cells + 2 uM doxorubicin) -2.73% | inhibition [7] -3.07% | inhibition [8] 3.06% | growth inhibition [9] 0.55% | growth inhibition [10] 12.3% | viability increase [11] -1.27% | viability [12] 94.4% | viability [13] 95.9% | inhibition [14] -0.405% | RAM network inhibition [15] 5.97%
90.5%: viability [6, 16]
87.7%: viability [6, 17]

CCOC(=O)N1CCN(C(=O)COc2ccc(S(=O)(=O)NC(C)C)cc2)CC1
90%: viability [6, 16]
90.3%: viability [6, 17]
inactive: Her2 level [2] 105% | viability [3] 96% | viability [4] 106% | viability [5] 90.3% | differential viability (reversal) ([6]; H69AR cells + 2 uM doxorubicin) 0.365% | inhibition [7] -5.07% | inhibition [8] 2.33% | growth inhibition [9] -17.6% | growth inhibition [10] -20.2% | viability increase [11] -0.64% | viability [12] 96.2% | viability [13] 93% | inhibition [14] 1.71% | RAM network inhibition [15] 7.54%
96%: viability [1]
